We go through 3 compounds from PubChem BioAssay (EPA / NIEHS).

What all share (conditions): mRNA level, 48 h; actives raise or lower the signal
Read-out in test [1]: Paternally Expressed 10 (PEG10), PEG10 (gene 23089)
Nature of the test: LTEA_HepaRG_PEG10: Life Technologies and Expression Analysis (LTEA) Assay for Paternally Expressed 10 (PEG10) using HepaRG (AID 2283520). The gist of the method: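 Differentiated HepaRG cells, plated 48 h then switched to serum-free induction medium, were exposed in duplicate for 48 h to eight half-log concentrations topping at 100 uM in 0.5% DMSO. PEG10 mRNA was quantified by TaqMan qRT-PCR, normalised to ACTB, GAPDH and POLR2A.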

Read-out in test [2]: Nuclear factor NF-kappa-B p105 subunit (Homo sapiens) (UniProt P19838)
As to the kind of experiment: LTEA_HepaRG_NFKB1: Life Technologies and Expression Analysis (LTEA) Assay for Nuclear Factor Kappa B Subunit 1 (NFKB1) using HepaRG (AID 2283521). The gist of the method:
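Differentiated human HepaRG cells were exposed for 48 h in serum-free induction medium to eight concentrations (top 100 uM, half-log steps, 0.5% DMSO), in duplicate. NFKB1 mRNA was measured by TaqMan qRT-PCR, normalized to ACTB/GAPDH/POLR2A, and fitted bidirectionally against DMSO.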

Read-out in test [3]: Protein phosphatase 2A (PPP2R4), PTPA (gene 5524)
As to the kind of experiment: LTEA_HepaRG_PPP2R4: Life Technologies and Expression Analysis (LTEA) Assay for Protein phosphatase 2A (PPP2R4) using HepaRG (AID 2283522). Summed up: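 Differentiated HepaRG cells in serum-free induction medium were exposed in duplicate for 48 h to eight concentrations, top 100 uM with half-log dilutions, in 0.5% DMSO. PPP2R4 mRNA was quantified by TaqMan qRT-PCR, normalized to ACTB, GAPDH and POLR2A.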

Read-out in test [4]: Phosphatase and tensin (PTEN), PTEN (gene 5728)
Nature of the test: LTEA_HepaRG_PTEN: Life Technologies and Expression Analysis (LTEA) Assay for Phosphatase and tensin (PTEN) using HepaRG (AID 2283523). Summed up:
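Differentiated human HepaRG cells, plated 48 h then switched to serum-free induction medium, were exposed in duplicate for 48 h to eight half-log concentrations up to 100 uM in 0.5% DMSO. PTEN mRNA measured by TaqMan qRT-PCR, normalized to ACTB/GAPDH/POLR2A, bidirectional fit versus DMSO.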

Read-out in test [5]: solute carrier (SLC22A1), SLC22A1 (gene 6580)
As to the kind of experiment: LTEA_HepaRG_SLC22A1: Life Technologies and Expression Analysis (LTEA) Assay for solute carrier (SLC22A1) using HepaRG (AID 2283524). The gist of the method:
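Human HepaRG cells were plated 48 h, switched to serum-free induction medium, then exposed in duplicate for 48 h to 8-point half-log series from 100 uM in 0.5% DMSO. SLC22A1 mRNA measured by qRT-PCR, normalized to ACTB/GAPDH/POLR2A, fitted bidirectionally versus DMSO.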

Read-out in test [6]: Nuclear factor erythroid 2-related factor 2 (Homo sapiens) (UniProt Q16236)
Nature of the test: LTEA_HepaRG_NFE2L2: Life Technologies and Expression Analysis (LTEA) Assay for Nuclear factor erythroid 2-related factor 2 (NFE2L2) Transcription Factor using HepaRG (AID 2283527).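 For outcome: TaqMan qRT-PCR transcript level normalised to ACTB GAPDH and POLR2A housekeeping genes.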 The gist of the method:
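Differentiated human HepaRG cells in serum-free induction medium were exposed for 48 h to eight concentrations (top 100 uM, half-log dilutions, 0.5% DMSO), in duplicate. NFE2L2 mRNA was quantified by TaqMan qRT-PCR, normalized to ACTB, GAPDH and POLR2A, with bidirectional fitting versus DMSO.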

Read-out in test [7]: succinate dehydrogenase complex iron sulfur subunit B (SDHB), SDHB (gene 6390)
As to the kind of experiment: LTEA_HepaRG_SDHB: Life Technologies and Expression Analysis (LTEA) Assay for succinate dehydrogenase complex iron sulfur subunit B (SDHB) using HepaRG (AID 2283528). The gist of the method: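 HepaRG, 48 h exposure, 8-pt half-log series from 100 uM in 0.5% DMSO, duplicates. Readout: SDHB mRNA by Fluidigm qRT-PCR vs housekeeping genes; bidirectional fit relative to DMSO.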

Read-out in test [8]: solute carrier (SLCO1B1), SLCO1B1 (gene 10599)
Nature of the test: LTEA_HepaRG_SLCO1B1: Life Technologies and Expression Analysis (LTEA) Assay for solute carrier (SLCO1B1) using HepaRG (AID 2283530). The gist of the method:
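SLCO1B1 transcript levels were quantified by TaqMan qRT-PCR using three housekeeping genes for normalization. This followed 48 h chemical exposure (100 uM top, half-log, 8 points, 0.5% DMSO) of HepaRG liver cells, with gain or loss fitted relative to DMSO.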

Read-out in test [9]: sulfotransferase 2A1 (SULT2A1), SULT2A1 (gene 6822)
Nature of the test: LTEA_HepaRG_SULT2A1: Life Technologies and Expression Analysis (LTEA) Assay for sulfotransferase 2A1 (SULT2A1) using HepaRG (AID 2283531). The gist of the method: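 Expression change of SULT2A1, by qRT-PCR with three housekeeping-gene normalization, was scored bidirectionally versus DMSO. Cells: differentiated HepaRG, dosed in duplicate for 48 h across 8 points, highest 100 µM, half-log dilution, 0.5% DMSO.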

Read-out in test [10]: Transforming Growth Factor (TGFA), TGFA (gene 7039)
Nature of the test: LTEA_HepaRG_TGFA: Life Technologies and Expression Analysis (LTEA) Assay for Transforming Growth Factor (TGFA) using HepaRG (AID 2283532). Summed up: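 Differentiated human HepaRG cells, plated 48 h then switched to serum-free induction medium, were exposed in duplicate for 48 h to 8-point half-log series from 100 uM in 0.5% DMSO. TGFA mRNA measured by qRT-PCR, normalized to ACTB/GAPDH/POLR2A, bidirectional fit versus DMSO.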

Read-out in test [11]: Transforming Growth Factor (TGFB1), TGFB1 (gene 7040)
Nature of the test: LTEA_HepaRG_TGFB1: Life Technologies and Expression Analysis (LTEA) Assay for Transforming Growth Factor (TGFB1) Transporter using HepaRG (AID 2283533). The gist of the method:
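TGFB1 transcript measured by qRT-PCR with normalisation to three housekeeping genes (ACTB, GAPDH, POLR2A); human HepaRG line treated in duplicate for 48 hr with an 8-point series topping at 100 uM, 0.5% DMSO vehicle, bidirectionally fitted.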

Read-out in another test: TIMP1, TIMP1 (gene 7076)
As to the kind of experiment: LTEA_HepaRG_TIMP1: Life Technologies and Expression Analysis (LTEA) Assay for TIMP1 using HepaRG (AID 2283534).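 For outcome: TaqMan qRT-PCR signal normalized to ACTB GAPDH and POLR2A housekeeping genes.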 Summed up:
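Bidirectional change in TIMP1 transcript versus 0.5% DMSO, measured by TaqMan qRT-PCR with three housekeeping genes for normalization. HepaRG human liver cells dosed 48 h in duplicate, top concentration 100 uM with half-log dilutions.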

Read-out in test [12]: Tumor necrosis factor receptor 1 (TNFRSF1A), TNFRSF1A (gene 7132)
As to the kind of experiment: LTEA_HepaRG_TNFRSF1A: Life Technologies and Expression Analysis (LTEA) Assay for Tumor necrosis factor receptor 1 (TNFRSF1A) using HepaRG (AID 2283535). The gist of the method: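 mRNA measured by qRT-PCR (TaqMan, Fluidigm arrays) against ACTB/GAPDH/POLR2A housekeepers after 48 h chemical exposure of HepaRG cells. Top concentration 100 uM, half-log 8-point series, duplicates; vehicle 0.5% DMSO, both fit directions.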

Read-out in test [13]: Thyroid Hormone Responsive (THRSP), THRSP (gene 7069)
Nature of the test: LTEA_HepaRG_THRSP: Life Technologies and Expression Analysis (LTEA) Assay for Thyroid Hormone Responsive (THRSP) using HepaRG (AID 2283536). The gist of the method:
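Differentiated human HepaRG cells were exposed in duplicate for 48 h in serum-free induction medium to eight concentrations (top 100 uM, half-log steps, 0.5% DMSO). Expression was quantified by TaqMan qRT-PCR, normalized to ACTB, GAPDH and POLR2A, with bidirectional fitting against DMSO.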

Read-out in test [14]: Cellular tumor antigen p53 (Homo sapiens) (UniProt P04637)
Nature of the test: LTEA_HepaRG_TP53: Life Technologies and Expression Analysis (LTEA) Assay for Tumor Protein P53 (TP53) using HepaRG (AID 2283537). The gist of the method:
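HepaRG, 48 h exposure, top 100 uM, half-log 8-point, 0.5% DMSO vehicle, duplicates. Read: TP53 mRNA by TaqMan qRT-PCR, normalised to ACTB/GAPDH/POLR2A; bidirectional fit vs DMSO.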

Read-out in test [15]: UDP glucuronosyltransferase (UGT1A1), UGT1A1 (gene 54658)
Nature of the test: LTEA_HepaRG_UGT1A1: Life Technologies and Expression Analysis (LTEA) Assay for UDP glucuronosyltransferase (UGT1A1) using HepaRG (AID 2283538). Summed up:
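Differentiated human HepaRG cells in serum-free induction medium were exposed in duplicate for 48 h to eight half-log concentrations up to 100 uM in 0.5% DMSO. UGT1A1 mRNA was quantified by TaqMan qRT-PCR, normalized to ACTB, GAPDH and POLR2A, and fitted bidirectionally against DMSO.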

Read-out in test [16]: UDP glucuronosyltransferase (UGT1A6), UGT1A6 (gene 54578)
As to the kind of experiment: LTEA_HepaRG_UGT1A6: Life Technologies and Expression Analysis (LTEA) Assay for UDP glucuronosyltransferase (UGT1A6) using HepaRG (AID 2283539). Summed up: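 Expression was quantified by TaqMan qRT-PCR on Fluidigm arrays with ACTB/GAPDH/POLR2A normalization and bidirectional fitting against 0.5% DMSO. HepaRG cells (~100,000/well) were treated in duplicate for 48 h at eight half-log concentrations up to 100 uM in serum-free induction medium.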

Read-out in test [17]: Pyruvate Dehydrogenase Kinase 4 (PDK4), PDK4 (gene 5166)
Nature of the test: LTEA_HepaRG_PDK4: Life Technologies and Expression Analysis (LTEA) Assay for Pyruvate Dehydrogenase Kinase 4 (PDK4) using HepaRG (AID 2283525). Summed up:
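Differentiated human HepaRG cells, pre-cultured 48 h, were exposed in duplicate for 48 h in serum-free induction medium to eight half-log concentrations up to 100 uM in 0.5% DMSO. PDK4 mRNA was quantified by qRT-PCR, normalized to ACTB, GAPDH and POLR2A, bidirectional fitting versus DMSO.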

One may read the AC50 as the midpoint of the concentration-response curve, whichever way the signal moves.

Calls of active or inactive are those of the source. Rule for the calls: active = hit-call score of the fitted dose curve at least 0.9, where 1 is the maximum; inactive = score below 0.9.

Nuclear factor erythroid 2-related factor 2 (Homo sapiens), sequence (Q16236 whole entry, looked up): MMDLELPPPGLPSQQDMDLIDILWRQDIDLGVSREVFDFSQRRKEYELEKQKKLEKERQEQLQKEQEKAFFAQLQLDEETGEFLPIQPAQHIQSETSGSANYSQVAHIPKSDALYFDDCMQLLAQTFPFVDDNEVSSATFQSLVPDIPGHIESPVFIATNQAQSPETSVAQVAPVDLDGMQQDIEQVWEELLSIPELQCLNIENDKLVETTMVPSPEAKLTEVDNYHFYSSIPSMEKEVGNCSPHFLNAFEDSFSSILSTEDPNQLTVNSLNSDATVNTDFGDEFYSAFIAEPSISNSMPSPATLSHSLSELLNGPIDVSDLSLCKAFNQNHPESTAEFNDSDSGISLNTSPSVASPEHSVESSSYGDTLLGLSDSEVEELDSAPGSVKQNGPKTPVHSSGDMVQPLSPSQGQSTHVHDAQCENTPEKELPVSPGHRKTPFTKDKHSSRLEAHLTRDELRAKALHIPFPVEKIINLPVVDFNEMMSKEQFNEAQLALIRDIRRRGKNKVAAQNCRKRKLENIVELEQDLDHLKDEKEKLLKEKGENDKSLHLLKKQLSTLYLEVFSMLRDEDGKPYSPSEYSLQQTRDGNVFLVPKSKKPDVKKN
Nuclear factor NF-kappa-B p105 subunit (Homo sapiens), sequence (P19838 whole entry, looked up): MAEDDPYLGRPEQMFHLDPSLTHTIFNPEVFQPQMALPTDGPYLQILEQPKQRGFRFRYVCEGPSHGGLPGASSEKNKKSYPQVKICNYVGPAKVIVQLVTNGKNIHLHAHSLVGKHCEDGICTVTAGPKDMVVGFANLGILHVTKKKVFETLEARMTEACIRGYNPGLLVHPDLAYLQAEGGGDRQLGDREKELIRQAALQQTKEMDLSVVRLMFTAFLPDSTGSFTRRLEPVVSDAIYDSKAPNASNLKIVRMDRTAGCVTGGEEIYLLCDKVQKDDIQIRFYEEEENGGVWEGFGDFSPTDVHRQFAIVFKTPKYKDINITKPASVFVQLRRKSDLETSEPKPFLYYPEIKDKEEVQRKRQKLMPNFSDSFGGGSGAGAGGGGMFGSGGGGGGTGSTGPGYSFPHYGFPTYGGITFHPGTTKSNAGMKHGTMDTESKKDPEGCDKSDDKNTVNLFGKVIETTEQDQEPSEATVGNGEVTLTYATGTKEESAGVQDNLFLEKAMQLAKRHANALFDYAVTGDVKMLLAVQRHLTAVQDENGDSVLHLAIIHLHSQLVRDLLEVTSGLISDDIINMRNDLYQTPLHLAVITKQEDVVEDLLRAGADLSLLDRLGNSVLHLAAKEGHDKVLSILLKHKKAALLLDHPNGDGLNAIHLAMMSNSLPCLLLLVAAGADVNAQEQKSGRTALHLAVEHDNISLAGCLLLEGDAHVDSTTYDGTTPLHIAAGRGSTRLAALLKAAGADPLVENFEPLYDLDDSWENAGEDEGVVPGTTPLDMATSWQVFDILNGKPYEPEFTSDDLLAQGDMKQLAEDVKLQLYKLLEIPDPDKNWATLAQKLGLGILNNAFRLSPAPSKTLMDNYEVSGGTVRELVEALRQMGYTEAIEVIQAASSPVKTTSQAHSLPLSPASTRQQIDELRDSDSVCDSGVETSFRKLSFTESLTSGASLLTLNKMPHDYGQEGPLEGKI
Cellular tumor antigen p53 (Homo sapiens), sequence (P04637 whole entry, looked up): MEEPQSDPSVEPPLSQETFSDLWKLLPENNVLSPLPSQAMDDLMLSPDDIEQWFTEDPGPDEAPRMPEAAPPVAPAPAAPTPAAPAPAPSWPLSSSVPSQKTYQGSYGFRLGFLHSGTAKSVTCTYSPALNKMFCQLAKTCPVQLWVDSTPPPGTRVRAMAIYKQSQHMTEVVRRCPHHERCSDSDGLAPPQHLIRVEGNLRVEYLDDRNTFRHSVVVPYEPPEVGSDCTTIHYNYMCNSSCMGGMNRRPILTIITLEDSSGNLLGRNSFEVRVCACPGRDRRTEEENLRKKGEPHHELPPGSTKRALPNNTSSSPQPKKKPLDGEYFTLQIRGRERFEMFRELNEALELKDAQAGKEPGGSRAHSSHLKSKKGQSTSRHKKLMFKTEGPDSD

As for `CCCCCCCCCCCC[N+](C)(C)C`, the AC50 in test [1] was 33.8 µM (active); in test [5], 91 µM (active); in [6] it was 76.9 µM (active); in test [8], 88.1 µM (active); in test [9] it was 93.5 µM (active); in [10], 77 µM (active). Moreover, the concentration at half-maximal activity (AC50) is 50 µM (active) in test [11]; 83.4 µM (active) in the test with TIMP1, TIMP1 (gene 7076); 81.9 µM (active) in test [14]; 88.3 µM (active) in [15]; 89.9 µM (active) in test [16]. The result in test [2], in test [3], in test [4], in [7], in [12] and in test [13] was inactive.
For the compound `O=C(OCCCCCCOC(=O)c1ccccc1)c1ccccc1`, the compound was classed as inactive in test [1], in test [2], in test [3], in [4], in [5] and in test [6]. The outcome was “inactive” in [7]; “inactive” in test [8]; “inactive” in [9]; “inactive” in test [10]; “inactive” in [11]; “inactive” in the test with TIMP1, TIMP1 (gene 7076). Further, the outcome in [12], in test [13], in test [14], in test [15] and in test [16] was inactive.
As to `Cc1c2ccccc2c(C)c2c1ccc1ccccc12`, the AC50 was 28.5 µM (active) in test [1]; 41.2 µM (active) in test [5]; 56.6 µM (active) in test [17]; 90.5 µM (active) in [6]; 59.5 µM (active) in test [8]; 71.1 µM (active) in [9]. For the same compound, the AC50 in test [10] is 63.3 µM (active); in test [11] it was 35 µM (active); in test [13], 75.4 µM (active); in [14], 54.1 µM (active); in test [15] it was 0.714 µM (active); in test [16], 35 µM (active). For the same compound, the outcome in test [2] is “inactive”; in test [3], “inactive”; in test [7], “inactive”; with TIMP1, TIMP1 (gene 7076), “inactive”; in test [12] it was “inactive”.
